Results as given in the supplement of paper PMC3545927.
The other results are listed elsewhere or left out. The true hit rate is not given.

Biological target: furin, P09958
Experiment: furin cleavage Z-score vs untreated control; higher = more cleavage, active = 3.5 or more, inactive = 1 or less, 8 variable residues between constant flanks
In short: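 In 50 mM HEPES pH 7.5 with CaCl2 and NaCl, purified furin was incubated with bead-anchored 8-mer peptide–cDNA fusions at 1:10 enzyme:substrate in 0.01 ml. Incubation times were 7.5, 15 and 30 min. DNA set free by cleavage was adapter-tagged by PCR and sequenced, with read counts taken as abundance. Log counts relative to furin-free reactions, after lowess adjustment and median absolute deviation scaling, form the cleavage Z-score.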

furin, P09958, sequence (P09958 whole entry): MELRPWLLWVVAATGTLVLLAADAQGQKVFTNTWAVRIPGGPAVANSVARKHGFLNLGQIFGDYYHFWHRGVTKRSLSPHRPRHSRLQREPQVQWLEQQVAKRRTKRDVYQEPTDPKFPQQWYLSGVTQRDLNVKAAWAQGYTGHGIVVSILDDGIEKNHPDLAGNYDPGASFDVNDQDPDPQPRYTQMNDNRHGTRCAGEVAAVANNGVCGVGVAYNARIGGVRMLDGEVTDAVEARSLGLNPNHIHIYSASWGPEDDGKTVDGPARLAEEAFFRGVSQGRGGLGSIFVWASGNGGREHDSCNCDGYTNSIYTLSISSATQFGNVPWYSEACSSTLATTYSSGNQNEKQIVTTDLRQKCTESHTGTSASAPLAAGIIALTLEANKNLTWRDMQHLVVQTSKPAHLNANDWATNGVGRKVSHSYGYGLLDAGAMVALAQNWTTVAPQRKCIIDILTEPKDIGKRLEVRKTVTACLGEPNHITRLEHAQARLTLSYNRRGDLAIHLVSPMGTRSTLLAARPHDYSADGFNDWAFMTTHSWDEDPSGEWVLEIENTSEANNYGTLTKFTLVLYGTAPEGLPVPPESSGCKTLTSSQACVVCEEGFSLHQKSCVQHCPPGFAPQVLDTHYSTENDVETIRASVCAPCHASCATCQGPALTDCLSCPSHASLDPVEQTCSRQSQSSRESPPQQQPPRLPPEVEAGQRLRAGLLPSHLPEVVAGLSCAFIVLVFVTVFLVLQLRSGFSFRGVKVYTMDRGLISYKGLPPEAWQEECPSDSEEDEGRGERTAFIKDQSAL

Row | Sequence | furin cleavage Z-score (7.5 min) | furin cleavage Z-score (15 min) | furin cleavage Z-score (30 min)
1 | CAMEECSQHIAGNASASA [HC1764] | -0.598 (inactive) | 0.0833 (inactive) | 0.396 (inactive)
2 | CAMRSPVFTDAGNASASA [HC763] | 0.639 (inactive) | -0.615 (inactive) | -0.411 (inactive)
3 | CAFDVVCCSMAGNASASA [HC2107] | -0.364 (inactive) | 0.607 (inactive) | -0.057 (inactive)
4 | CAGERPSGMFAGNASASA [HC913] | 1.14 | -1.35 (inactive) | -0.577 (inactive)
5 | CATTPCSLSWAGNASASA [HC1885] | 1.37 | 1.04 | 0.14 (inactive)
6 | CARGRRSHDPAGNASASA [FS-2674] | 0.899 (inactive) | 3.42 | 3.55 (active)
7 | CARGRRQPIPAGNASASA [HC190] | 0.155 (inactive) | -0.409 (inactive) | -0.134 (inactive)
8 | CARGRRGMKDAGNASASA [FS-2394] | 0.884 (inactive) | 1.5 | 2.14
9 | CARGRRQKQNAGNASASA [FS-2418] | 0.749 (inactive) | 0.513 (inactive) | 0.917 (inactive)
10 | CARGRRSRRAAGNASASA [FS-1062] | 5.6 (active) | 4.73 (active) | 4.94 (active)
11 | CARPIRSRRAAGNASASA [FS-1563] | 11.5 (active) | 11.2 (active) | 9.54 (active)
12 | CACPAGHAVGAGNASASA [HC746] | -0.805 (inactive) | -1.77 (inactive) | 0.00889 (inactive)
13 | CAPLGNWFGCAGNASASA [HC433] | 1.65 | 0.567 (inactive) | 1.54
14 | CAHSSRLKRLAGNASASA [FS-1011] | 6.44 (active) | 7.96 (active) | 7.66 (active)
15 | CAVKSRLKRLAGNASASA [FS-890] | 9.42 (active) | 12 (active) | 9.55 (active)
16 | CAIKSLTERLAGNASASA [HC1497] | -0.222 (inactive) | -0.416 (inactive) | -0.246 (inactive)
17 | CADGMEECSQAGNASASA [HC1816] | -0.375 (inactive) | 0.927 (inactive) | 0.477 (inactive)
18 | CAMSECSQHLAGNASASA [HC1697] | 0.222 (inactive) | 0.351 (inactive) | 1.22
19 | CAMEECSCHLAGNASASA [HC1740] | 0.898 (inactive) | -0.945 (inactive) | 0.106 (inactive)
20 | CALDSFDPLVAGNASASA [HC1287] | 0.861 (inactive) | 0.184 (inactive) | 1.88
21 | CALEGEPGDPAGNASASA [HC1356] | -0.565 (inactive) | 0.288 (inactive) | 0.927 (inactive)
22 | CALNEIKKRFAGNASASA [FS-352] | 0.841 (inactive) | -1.42 (inactive) | -0.561 (inactive)
23 | CAGSIRKKRFAGNASASA [FS-1457] | 6.25 (active) | 7.01 (active) | 6.64 (active)

Row | Sequence | furin cleavage Z-score (7.5 min) | furin cleavage Z-score (15 min) | furin cleavage Z-score (30 min)
24 | CAKMRRKKRFAGNASASA [FS-1459] | 7.33 (active) | 9.76 (active) | 8.97 (active)
25 | CAYKRYISWCAGNASASA [HC578] | 0.0156 (inactive) | 0.474 (inactive) | 1.13
26 | CANLKCPCQVAGNASASA [HC1215] | -0.928 (inactive) | -0.942 (inactive) | -0.8 (inactive)
27 | CAFWVRSKRSAGNASASA [FS-590] | 9.47 (active) | 8.07 (active) | 7.6 (active)
28 | CASQFRSKRSAGNASASA [FS-1085] | 9.98 (active) | 9.45 (active) | 7.11 (active)
29 | CASQQRQYRSAGNASASA [FS-564] | 2.45 | 5.55 (active) | 5.41 (active)
30 | CAMSTWSKRSAGNASASA [FS-464] | 0.45 (inactive) | 1.32 | 1.43
31 | CASSTRSKRSAGNASASA [FS-874] | 11.9 (active) | 11.3 (active) | 10 (active)
32 | CAASLAGTHGAGNASASA [HC539] | 0.00941 (inactive) | 3.06 | 1.2
33 | CADTPCSAHLAGNASASA [HC2471] | -1.99 (inactive) | -1.52 (inactive) | -0.796 (inactive)
34 | CALLLTTTQWAGNASASA [HC493] | -0.815 (inactive) | -0.0284 (inactive) | 0.00617 (inactive)
35 | CATTPCSGSIAGNASASA [HC1924] | -0.658 (inactive) | -0.276 (inactive) | -1.61 (inactive)
36 | CAEVPCHMPSAGNASASA [HC2366] | 0.437 (inactive) | 1.57 | 0.743 (inactive)
37 | CAPSLKATCTAGNASASA [HC1265] | 0.563 (inactive) | 1.42 | 0.215 (inactive)
38 | CATGPCTPLPAGNASASA [HC1194] | -0.592 (inactive) | -0.46 (inactive) | 0.602 (inactive)
39 | CADIINGLPVAGNASASA [HC658] | -0.191 (inactive) | -0.925 (inactive) | -0.966 (inactive)
40 | CAMEECSHHLAGNASASA [HC1735] | 0.695 (inactive) | -0.107 (inactive) | -0.123 (inactive)
41 | CASKERSKRSAGNASASA [FS-1568] | 12.6 (active) | 10.6 (active) | 9.24 (active)
42 | CAELNRSKRSAGNASASA [FS-927] | 10.6 (active) | 9.86 (active) | 8.24 (active)
43 | CAEKERSKRSAGNASASA [FS-1626] | 9.14 (active) | 7.38 (active) | 7.92 (active)
44 | CASSARNKRSAGNASASA [FS-94] | 11.8 (active) | 11.6 (active) | 8.13 (active)
45 | CAELNRSKKDAGNASASA [FS-232] | 0.785 (inactive) | 0.28 (inactive) | 0.715 (inactive)
